Measured values from PubChem BioAssay (NCATS).
Results filed as inconclusive are left out. Entries that show only a call come without a potency. A number with no mark means an inactive call. Calls of active or inactive are those of the source. Calls follow the shape of the dose curve; as a rule, active = well fitted inhibition curve with a large enough effect; inconclusive = small, poorly fitted or top-dose-only effect; inactive = no such curve, though single readings can be large or run the other way.

Biological target: Retinaldehyde dehydrogenase 3 (Homo sapiens) (UniProt P47895)
Experiment: qHTS for Inhibitors of the Aldehyde Dehydrogenase Family (ALDH1A3) Primary screen (AID 2061315)
Details: ALDH inhibition qHTS; series mostly up to 56 µM

Q: How did the Potency turn out when Cc1c(C(=O)NCCCO)cnn1-c1nc(-c2cccc(C(F)(F)F)c2)cs1 was run?
A: inactive

Q: For C[C@@H]1CCC2C(C)(C)[C@H](O)CC[C@]2(C)[C@@]12Cc1c(O)cc3c(c1O2)CN(CCO)C3=O (stereo not given in full), which Potency is on record?
A: inactive

Q: CC1=CC(=O)[C@]2(O[C@@H]3O[C@@H](C)[C@H](O)[C@@H](O)[C@H]3O)C=CO[C@@H](O[C@@H]3O[C@H](CO)[C@@H](O)[C@H](O)[C@H]3O)[C@H]12 was tested. Which Potency did it give?
A: inactive

Q: Which Potency does the source give for CC(CCO)CCC1C2(C)CCCC(C)(C)C2CC[C@@]1(C)O (stereo not given in full) here?
A: inactive

Q: How did the Potency turn out when CC(O)/C=C/C1(O)C(C)C(O[C@@H]2O[C@H](CO)[C@@H](O)[C@H](O)[C@H]2O)C(O)CC1(C)C (stereo not given in full) was run?
A: inactive

Q: How did the Potency turn out when CC1=C(C(=O)OCc2ccccc2)C(c2ccc(-c3ccccc3)cc2)NC(=O)N1CCCCCC(=O)O (stereo not given) was run?
A: inactive

Q: How did the Potency turn out when O=C(NC[C@H]1CN(c2ccc(N3CCOCC3=O)cc2)C(=O)O1)c1ccc(Cl)s1 was run?
A: inactive

Q: With C=C(C)[C@@H]1CC[C@]2(CO)CC[C@]3(C)[C@H](CC[C@@H]4[C@@]5(C)CC[C@H](O)C(C)(C)[C@@H]5CC[C@]43C)[C@@H]12 as the compound, how does the Potency read?
A: inactive

Q: Which Potency does the source give for O=C(Nc1ccc(Cl)cc1)C1CCCN(C(=O)c2cccc(-c3ccco3)c2)C1 (stereo not given) here?
A: inactive

Q: Which Potency does the source give for C[C@H]1[C@H](C)CC[C@]2(C(=O)O)CC[C@]3(C)C(=CCC4[C@@]5(C)C[C@@H](O)[C@H](O)C(C)(C)C5CC[C@]43C)[C@H]12 (stereo not given in full) here?
A: inactive

Q: For Cc1cc(O)c(C(C)C)cc1O[C@@H]1O[C@H](CO)[C@@H](O)[C@H](O)[C@H]1O, which Potency is on record?
A: inactive

Q: With Nc1c(S(=O)(=O)c2ccccc2)c2nc3ccccc3nc2n1-c1ccc(F)cc1 as the compound, how does the Potency read?
A: inactive

Q: Which Potency does the source give for C=C1C(O)CC2C(C(=O)O)=COC(O[C@@H]3O[C@H](COC(=O)/C=C/c4ccc(O)cc4)[C@@H](O)[C@H](O)[C@H]3O)C12 (stereo not given in full) here?
A: inactive

Q: C[C@]1(OC(=O)/C=C/c2ccc(O)cc2)C[C@@H](O)[C@]2(O)C=CO[C@@H](O[C@@H]3O[C@H](CO)[C@@H](O)[C@H](O)[C@H]3O)C12 (stereo not given in full) was tested. Which Potency did it give?
A: inactive

Q: For C[C@H]1CC[C@@H]2N(C1)C[C@@H]1[C@H]([C@@H](O)[C@H](O)[C@]3(O)[C@H]1C[C@@]14OC5(O)[C@@H](C[C@@H](O)[C@@H]31)[C@]4(C)CC[C@@H]5O)[C@]2(C)O, which Potency is on record?
A: inactive

Q: Which Potency does the source give for C/C=C/C=C/C(=O)O[C@@H]1C=C2COC(=O)[C@]2(O)[C@@]2(C)CCCC(C)(C)[C@H]12 here?
A: inactive

Q: How did the Potency turn out when C[C@@H]1C(=O)OC[C@H]2C(C(=O)O)=C[C@@H]3CC(C)(C)C[C@]312 was run?
A: inactive

Q: How did the Potency turn out when CCC(C)/C=C(C)/C=C/C1=CC2=CC(=O)C3(C)OC(C)(O)C(C(=O)OC)C3C2=CO1 (stereo not given) was run?
A: inactive

Q: CC(C)CC(=O)NCCn1cc(C(=O)O)c(=O)cc1C(O)c1ccccc1 (stereo not given) was tested. Which Potency did it give?
A: inactive

Q: How did the Potency turn out when CCOc1ccc(S(=O)(=O)n2c(C)nc3ccccc32)cc1 was run?
A: inactive

Q: For CC1(C)CCC2(C(=O)OC3OC(COC4OC(CO)C(O)C(O)C4O)C(O)C(O)C3O)CCC3(C)C(=CCC4C5(C)CCC(OC6OCC(O)C(O)C6O)C(C)(C)C5CCC43C)C2C1O (stereo not given), which Potency is on record?
A: inactive

Q: For C=C1C2=CC(O)C(C)C1(C)CC/C(C)=C/CCC1(C)OC1C2=O (stereo not given), which Potency is on record?
A: inactive

Q: With CC1CCC2(C)C(CC(O)C(O)C23CO3)C1(C)CCC1=CC(=O)OC1O (stereo not given) as the compound, how does the Potency read?
A: inactive

Q: How did the activity change, negative = inhibition turn out when C[C@@H]1O[C@@H](O[C@H]2[C@H](OC(=O)[C@]34CCC(C)(C)C[C@H]3C3=CCC5[C@@]6(C)C[C@H](O)[C@H](O[C@@H]7O[C@H](CO)[C@@H](O)[C@H](O)[C@H]7O)[C@@](C)(CO)C6[C@H](O)C[C@@]5(C)[C@]3(C)CC4)OC[C@H](O)[C@@H]2O)[C@H](O)[C@H](O)[C@H]1O[C@@H]1OC[C@@H](O)[C@H](O[C@@H]2OC[C@](O)(CO)[C@H]2O)[C@H]1O (stereo not given in full) was run?
A: 7.08% [at 11.2 µM]

Q: OCC1=CC[C@@H]2C=CO[C@@H](O[C@@H]3O[C@H](CO)[C@@H](O)[C@H](O)[C@H]3O)[C@H]12 was tested. Which Potency did it give?
A: inactive

Q: How did the Potency turn out when COc1ccc(/C=C/C(N)=O)cc1OC was run?
A: inactive

Q: How did the Potency turn out when C#CCCCn1cc(-c2cccc3c2N[C@H](C)CC(=O)N3)cn1 was run?
A: inactive

Q: How did the Potency turn out when C=C1C(=O)O[C@@H]2C=C(COC(C)=O)CC/C=C(\CO)CC[C@@H]12 was run?
A: inactive

Q: COc1ccc2nc(S(=O)(=O)Cc3ncc(C)c(OC)c3C)[nH]c2c1 was tested. Which Potency did it give?
A: inactive

Q: For COc1ccc(CCO[C@@H]2O[C@H](CO[C@@H]3OC[C@H](O)[C@H](O)[C@H]3O)[C@@H](O)[C@H](O)[C@H]2O)cc1, which Potency is on record?
A: inactive
